This note sets out measurements from PubChem BioAssay AID485344 (National Center for Advancing Translational Sciences (NCATS), 2010).

In general, inhibition refers to the change of the read-out against control, counted positive when it falls.

SMILES strings stand for the structures. Out of some 340,000 compounds screened, about 6,900 (2%) were called active. What follows is part of a selection rich in actives, with near analogues and random picks from the rest. Values without a mark were called inactive. No stated cut-off is given here; in the data, active means inhibition above about 30%; inactive means below that, where a call was filed.

The target of this assay is D(2) dopamine receptor (Homo sapiens) (UniProt P14416). The experiment in a line: HTS Assay for Allosteric Antagonists of the Human D2 Dopamine Receptor: Primary Screen for Antagonists. Further: 0% is about no effect. The conditions noted are these: HEK293 TREx D2 cells, calcium flux, dopamine EC80; at 10 µM; active compounds read high. The essentials: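 Measurement of antagonist activity uses fluorescent calcium dye in inducible HEK293 T-REx D2 cells: 10 s baseline, compound addition with 180 s read, EC80 dopamine addition with a further 180 s read.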
D(2) dopamine receptor (Homo sapiens), sequence (P14416 whole entry, looked up): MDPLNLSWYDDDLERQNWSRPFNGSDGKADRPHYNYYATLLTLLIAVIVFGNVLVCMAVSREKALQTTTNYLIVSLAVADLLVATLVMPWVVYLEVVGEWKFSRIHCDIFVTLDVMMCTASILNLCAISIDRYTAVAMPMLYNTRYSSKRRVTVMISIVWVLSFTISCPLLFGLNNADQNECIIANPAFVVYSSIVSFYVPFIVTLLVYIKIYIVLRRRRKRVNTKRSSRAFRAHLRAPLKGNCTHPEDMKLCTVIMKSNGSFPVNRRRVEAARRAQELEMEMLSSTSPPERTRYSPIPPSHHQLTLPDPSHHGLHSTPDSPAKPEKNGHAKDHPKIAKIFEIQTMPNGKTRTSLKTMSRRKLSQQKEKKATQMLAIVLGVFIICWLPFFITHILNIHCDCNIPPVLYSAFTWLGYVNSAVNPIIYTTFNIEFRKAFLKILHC
A general note: Calcium assays in cells follow changes in intracellular calcium, usually with a dye or a luminescent sensor.
Consider `CC(=O)Nc1ccc(NC(=O)C(C)OC(=O)C2CC(=O)N(CCc3ccccc3)C2)cc1` (stereo not given), for which the inhibition is -0.386%.

On to `CCOC(=O)C(C)N(c1ccccc1Cl)S(C)(=O)=O` (stereo not given), for which the inhibition is -9.97%. The result for `COc1ccc(N2CCN(Cc3ccc(Br)s3)CC2)cc1` reads -12.7%. On to `OCC[C@H]1C[C@@H](O)[C@H](O)[C@]2(OCCCc3ccccc32)O1`, for which the inhibition was 5.04%.

As to `Cn1c(N)c(C(=O)COC(=O)/C=C/c2cccc(C(F)(F)F)c2)c(=O)n(C)c1=O`, the inhibition is -16.8%. In the case of `CC(Oc1ccc(F)cc1)C(=O)Nc1cc(S(=O)(=O)N2CCOCC2)ccc1N1CCN(C)CC1` (stereo not given), the inhibition is -1.88%. Turning to `S=C(NCCc1ccccc1)NCc1ccccc1Cl`, the inhibition is -2.45%. The result for `Cc1ccc2c(CN3CCN(S(=O)(=O)c4ccccc4C(F)(F)F)CC3)cc(=O)oc2c1` reads -23.9%. `COCCN(CCOC)C(=S)Nc1ccccc1Cl`: the inhibition is 3.22%.

As for `CC(NC(=O)c1ccccc1F)c1cccc2ccccc12` (stereo not given), the inhibition is 10.4%. The result for `CCn1cc(C(=O)NCc2ccc3c(c2)OCO3)c2cc(OC)c(OC)cc2c1=O` reads -9.78%; that for `Nc1nc(SCc2ccc([N+](=O)[O-])cc2)c2ncn(C3OC(CO)C(O)C3O)c2n1` (stereo not given), 36.3% (active); that for `Cc1cccc(OCC(O)CN2CCN(CCN3C(=O)c4cccc5cccc(c45)C3=O)CC2)c1C` (stereo not given), -17.4%. Then `CSc1ccc(CCNC(=O)CS(=O)(=O)Cc2nc(-c3ccccc3F)oc2C)cc1`, with -16.4%; and `CC1CCCCC1NC(=O)CO/N=C/c1ccc(OC(F)F)cc1` (stereo not given), with 34.1% (active). The result for `CCOC(=O)c1cc(C)nc(S(C)(=O)=O)c1C#N` reads 5.94%; that for `CCCN(CC(=O)NC(=O)NC1CCCCC1)CC(=O)Nc1cc(Cl)ccc1Cl`, -13.3%; that for `CC1(C)O[C@@H]2[C@H](O1)[C@@H](CO)O[C@H]2n1c(N2CCCCC2)nc2c(N)ncnc21`, 15.7%. Consider `Cc1cccc(OCC(O)Cn2c(=N)n(CCN3CCOCC3)c3ccccc32)c1` (stereo not given), for which the inhibition was 31.7% (active). As to `Cc1c(C(=O)NNC(=O)c2ccncc2)oc2ccccc12`, the inhibition is 13.9%.

Take `Cn1c(N)c(C(=O)COC(=O)COc2ccc(Cl)cc2)c(=O)n(C)c1=O`: the inhibition is 20.2%. `Cc1ccc2nc(NC(=O)C3CSC4(C)CCC(=O)N34)sc2c1` (stereo not given): the inhibition was -20%.

`Nc1c(NCCc2ccccc2)c2ccccc2oc1=O`: the inhibition was -22.5%. `CCC(C)(C)NC(=O)/C=C/c1cc(OC)c(OC)c(S(=O)(=O)N2CCc3ccccc32)c1`: the inhibition is 40.9% (active). Regarding `O=C(c1ccco1)N1CCN(Cc2cccc(C(F)(F)F)c2)CC1`, the inhibition was 77.1% (active). Consider `CN(c1ccccc1)S(=O)(=O)c1cccc(NC(=O)Cc2ccc(Cl)cc2)c1`, for which the inhibition was -11.8%. Consider `COc1ccc(Cl)cc1NC(=O)CN(C)C(=O)c1ccc2n[nH]nc2c1`, for which the inhibition is -5.47%. Then `COc1ccc([C@H]2CC(=O)C=C(c3ccc(OC(F)(F)F)cc3)C2)cc1OC`, with 10.4%; and `Cc1ccccc1C(=O)NCC(c1ccco1)N1CCc2ccccc21` (stereo not given), with -18.5%.

For the compound `CCCCCCSc1nsc(N)n1`, the inhibition was 51.1% (active). The result for `O=C(O)c1ccc(Cn2c(=S)[nH]c3cc(Cl)ccc3c2=O)cc1` reads -1.7%; that for `Cc1ccc(C(C)C)cc1OCCN1CCCC1`, -14.6%; that for `CN(C(=O)CSc1nnc(C2CC2)n1C)C1CCCc2ccccc21` (stereo not given), -0.606%.

For `CCc1sc(C(=O)N2CCN(CC(=O)Nc3cccc(F)c3)CC2)cc1C`, the inhibition is 22.4%.

For the compound `CCOc1ncccc1C(=O)OCC(=O)N1c2ccccc2CC1C` (stereo not given), the inhibition was -9.6%. Regarding `CCOC(=O)C1CCCN(CCSc2ccc(C)cc2)C1` (stereo not given), the inhibition was 43.5% (active). As to `Cc1cc(NC(=O)COc2ccc([N+](=O)[O-])cc2)no1`, the inhibition was -5.38%. The result for `O=C(CN1CCN(c2ccc(F)cc2)CC1)Nc1ccccc1` reads -19.8%.

As to `O=C(CCCn1c(=O)[nH]c2cc(Cl)ccc2c1=O)NCCN1CCN(c2ccccc2)CC1`, the inhibition was 81.3% (active). As to `CCc1ccc(CCC(=O)Nc2ccc(S(N)(=O)=O)cc2)o1`, the inhibition is 43.5% (active). Turning to `Brc1ccc(CN2CC[C@H]3C=CCc4cccc(c43)C2)cc1`, the inhibition is -16.8%. As for `COc1cc2[nH]c(=O)n(Cc3ccc(C(=O)NC4CCN(Cc5ccccc5)CC4)cc3)c(=O)c2cc1OC`, the inhibition is 90.8% (active). The result for `CCc1noc(C)c1C(=O)Oc1ccc(N(C)S(=O)(=O)c2ccc(C)c(C)c2)cc1` reads -5.58%; that for `COc1ccc(S(=O)(=O)NCC(c2ccc(C)cc2)N2CCN(C)CC2)cc1OC` (stereo not given), -15.8%; that for `CCc1ccccc1OCC(=O)Nc1ccc(C)c(S(=O)(=O)N2CCCCCC2)c1`, -4.67%. Then `Cc1ccc(F)cc1NC(=O)CSCc1c(C)noc1C`, with 13.7%; and `Cc1cccc(C(=O)OC(C)CN2CCCC2)c1` (stereo not given), with -14%. Then `CCC[C@H]1CCCC/C=C\CCCC(=O)OCCN1C(=O)OC(C)(C)C`, with -5.66%.

In the case of `CCCCCCn1c(CN2CCCC(C)C2)nc2c1c(=O)n(C)c(=O)n2C` (stereo not given), the inhibition was 2.89%. Then `CCOc1c(OC)cc(C2C(C#N)=C(N)Oc3n[nH]c(-c4ccncc4)c32)cc1OC` (stereo not given), with -9.43%. On to `N#Cc1ccc(C(c2ccc(C#N)cc2)n2cncn2)cc1`, for which the inhibition was 48.6% (active). For the compound `O=C(COC(=O)c1cccc(Cl)c1)NC1CCCCCCC1`, the inhibition is 4.87%.

For `O=C(CNC(=O)c1ccc2ccccc2c1)Nc1ncccc1O`, the inhibition is 6.52%.

For `CC(CN1CCOCC1)OC(=O)c1ccc(C(C)(C)C)cc1` (stereo not given), the inhibition was 70.8% (active). The result for `Cc1nn(Cc2ccccc2)c(C)c1C(=O)N1CCN(CC(=O)Nc2ccccc2Cl)CC1` reads 0.422%; that for `COc1ccccc1N1CCN(C(=O)c2cc3c(-c4ccc(Cl)cc4)nn(C)c3s2)CC1`, 31% (active). Then `CC(C)Oc1ccc(C(=O)NCC(=O)Nc2ccc3c(c2)CCC3)cc1`, with -1.68%; and `COc1ccc(C2(C)ON(c3ccccc3C(F)(F)F)C2=O)cc1` (stereo not given), with -4.74%; and `Cc1nn(CC(=O)N2CCCCC2)c(=O)c2nn(-c3ccccc3)c(C)c12`, with 20.3%. Then `CCOC(=O)c1c(C)[nH]c2c1-c1ccccc1C(=O)C2=O`, with -2.67%.
